Screens (PubChem BioAssay)
A selection: hits, their analogues and other compounds. The true share with any hit is near 2.4%.
ALOX15 inhib = 15-hLO (ALOX15) enzyme inhibition | P16050 | purified 15hLO-1, xylenol orange hydroperoxide absorbance | Potency, µM (series often up to 57.1 µM), inactives show at the top dose activity change, negative = inhibition, hits mostly inhibitors | 74,000 compounds, 1.4% hits; also: % is scaled to controls: 0 for no effect and ±100 for the full control effect; nearly all actives have a fitted effect of over 55% in size
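Readout: Fe(III)-xylenol orange absorbance, 573-to-405 nm ratio as reaction progress. Enzyme 40 nM purified human 15hLO-1, substrate 50 uM arachidonic acid, 6 min RT after 15 min compound preincubation; Hepes pH 7.5 buffer with Triton X-100.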
Casp1 inh = blocks human caspase-1 allosterically or competitively | 75,000 compounds, 0.03% hits | AID 900 | Caspase-1 enzyme, Ac-WEHD-AFC fluorogenic rate | P29466 | Potency, µM (series often up to 57.5 µM), without a hit: top-dose activity change, negative = inhibition, actives largely listed as inhibitors;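 also: plate controls were vehicle for no effect and no substrate for full effect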
Tau filament bind = tau filament binding. 71,000 compounds, 2% hits. P10636. Potency, µM (titrated, usually from 57.1 µM), for inactives: top-dose activity change, negative = inhibition. recombinant tau filaments, thioflavin S fluorescence, 15 h; filaments grown with octadecylsulfate alongside compound;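 also: % is scaled to controls: 0 for no effect and ±100 for the full control effect; actives lower thioflavin S fluorescence by blocking filaments or displacing dye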
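ThS-based fibril read: tau 1 uM final, inducer ODS 30 uM final, 37 C for 15 h, ex 450/em 510 nm.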
ALOX15B inhib = inhibitors of human 15-lipoxygenase 2 (ALOX15B); 110,000 compounds, 0.56% hits; Potency, µM (doses to about 57.1 µM), for the others: top-dose activity change, negative = inhibition, hits mostly inhibitors; O15296; purified 15hLO-2, xylenol orange hydroperoxide absorbance; AID 881; also: % is scaled to controls: 0 for no effect and ±100 for the full control effect; nearly all actives have a fitted effect of over 60% in size
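Read-out: hydroperoxide product oxidises ferrous iron, measured as xylenol orange complex via the 573-to-405 nm absorbance ratio after 30 min. Reaction: 50 nM enzyme, 15 min compound preincubation, 45 uM arachidonic acid, 90 min RT, Hepes pH 7.5 with Triton X-100.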
Hsp90 Hop PPI = changes Hsp90-Hop TPR2A binding signal, up or down; AlphaScreen TPR2A-His6 binding biotin-Hsp90 C-terminal peptide; 71,000 compounds, 0.44% hits; AID 595; Potency, µM (doses to about 57 µM), without a hit: at the highest dose activity change, negative = inhibition; active = well fitted curve in either direction with a large enough effect; inconclusive = small, poorly fitted or top-dose-only effect, or another doubt; also: % is scaled to controls: 0 for no effect and ±100 for the full control effect
Casp7 inh = allosteric or competitive inhibitors of human caspase-7 | P55210 | recombinant caspase-7, Ac-DEVD-AFC fluorescence rate | Potency, µM (top dose mostly 57.5 µM), for the others: at the top dose activity change, negative = inhibition, usual class: inhibitors | 75,000 compounds, 0.02% hits | AID 889; active = well fitted inhibition curve with a large enough effect in the main read-out, with a control signal flat, not every such curve was filed as active; inconclusive = small, poorly fitted or top-dose-only effect, or a change in a side signal; also: % of control where 0% means no effect
* marks the source's active call; other numbers are inactive results; i = inactive; ? = inconclusive; . = no result shown; ! = a repeat was not active; [ ] = another dose, or the depositor's remark. Unless noted, calls follow the shape of the dose curve; as a rule, active = well fitted curve in the direction sought with a large enough effect; inconclusive = small, poorly fitted or top-dose-only effect, or another doubt; inactive = no such curve, though single readings can be large; an effect the other way counts as inactive or inconclusive. Potency is read from the fitted curve at half-maximal effect.

SMILES	ALOX15 inhib	Casp1 inh	Tau filament bind	ALOX15B inhib	Hsp90 Hop PPI	Casp7 inh
O=C(Nc1ccc(Nc2ccc3c(c2)C(=O)c2ccccc2C3=O)c2c1C(=O)c1ccccc1C2=O)c1ccccc1	-16.4%[11.4 µM]	3.1%[11.5 µM]	3.98µM*	4.7%[11.4 µM]	?	-0.8%[11.5 µM]
Nc1cc2c(nc3c4ccccc4c(N)cc3[n+]2-c2cccc3ccccc23)c2ccccc12 (tested in a mixture with another compound)	-19.6%[11.4 µM]	0.2%[11.5 µM]	0.631µM*	?	2.51µM*	-4.1%[11.5 µM]
Cc1ccc(CNC(=O)c2cccc(OCc3c(C)noc3C)c2)cc1	2.9%	1.4%	14.4%	-1.2%	1.0%	-0.6%
CC(C)C1=Nc2cccc3cccc(c23)N1	.	.	.	10µM*	.	.
Clc1ccc(N2CCN(Cc3c[nH]c4ncccc34)CC2)cc1	?	-3.2%	39.8µM*!	50.5%	-0.2%	-7.4%
COCCn1c(SCC(=O)OC(C)C)nnc1-c1ccccc1	-1.2%	-1.1%	-9.0%	-2.6%	-1.4%	0.5%
O=C(Nc1cccc2nsnc12)C1CC(=O)N(c2ccccc2)C1 (stereo not drawn)	-21.7%	-0.3%	20µM*	-9.0%	-1.8%	-2.4%
O=C(c1c[nH]c2ccccc12)C(O)C(c1ccccc1)N1CCOCC1 (stereo not drawn)	-6.2%	-0.6%	1.0%	-4.9%	-3.9%	-0.4%
COc1cccc(C2CC(=O)N3CN(c4ccccc4F)CSC3=C2C#N)c1 (stereo not drawn)	?	-0.1%	-13.6%	?	0.2%[2.3 µM]	-2.1%
COc1cc(NC(=O)C2CCCO2)c(OC)cc1NC(=O)c1ccccc1 (stereo not drawn)	-8.7%	-0.8%	25.1µM*	-3.8%	-10.8%	-1.3%
CCc1ccccc1N1CSC2=C(C#N)C(c3cc(OC)c(OC)cc3OC)CC(=O)N2C1 (stereo not drawn)	?	-5.2%	-23.1%	10µM*	-17.9%	-7.3%
Cc1ccc(N(C(=O)CNC(=O)c2ccco2)C(C(=O)NC2CCCC2)c2cccnc2)cc1C (stereo not drawn)	5.4%	2.7%	4.2%	-9.3%	-3.4%	-1.4%
O=C(Cn1cc2c(n1)CCCCC2)N1CCCCC1	2.9%	4.0%	15.5%	.	-1.5%	-0.1%
CC(C)Cc1nc2oc3c(N4CCN(C)CC4)ncnc3c2c2c1CCCC2	-0.9%	-8.2%	9.6%	10.5%	0.0%	-0.1%
CC(C)(C)NCC(O)COc1ccccc1C(C)(C)C (stereo not drawn)	4.1%	5.1%	-3.9%	48.7%	-1.6%	-0.1%
C[N+](C)(C)/N=C\c1ccc(O)c(O)c1	-5.4%[11.4 µM]	-0.8%[11.5 µM]	6.6%[11.4 µM]	-1.6%[11.4 µM]	-6.2%[11 µM]	0.7%[11.5 µM]
Nc1nc(-c2cccs2)c(NC(=O)c2ccccc2)s1	20µM*	-0.8%	-30.2%	?	-18.7%	-1.2%
COc1ccc(C2NC(=O)NC3=C2CCc2ccccc23)cc1 (stereo not drawn)	-25.8%	.	-8.0%	?	1.5%	-29.6%
Cc1occc1C(=O)Nc1ccccc1C(=O)O	4.2%	0.8%	8.4%	-1.5%	3.3%	0.4%
CN(C)c1ccc(C2(c3ccc(N(C)C)cc3)OC(=O)c3cc(N(C)C)ccc32)cc1	0.0%	-6.3%	14.8%	3.8%	2.51µM*	-12.3%
Oc1ccccc1C1=NCCNC(C(F)(F)C(F)F)=C1	-16.9%	-1.6%	15.8µM*	-0.2%	-3.3%	-4.3%
O=C(CSc1ccc(Cl)cc1)c1ccco1	15.8µM*	-1.5%	?	?	-9.3%	-14.0%
O=C1C2C3CCCC3=C3CCCC3C2C(=O)N1c1cccc(Cl)c1 (stereo not drawn)	10µM*	-4.6%	-2.0%	-5.6%	1.4%	-4.8%
COc1cc(C2CC(=O)N3CN(c4ccccc4C)CSC3=C2C#N)cc(OC)c1OC (stereo not drawn)	3.98µM*	-11.0%	-3.4%	?	-5.8%	-17.1%
COC(=O)c1cn(CCOc2ccccc2F)c2ccccc12	.	.	.	9.6%	.	.
COc1ccc2nc(C)cc(SCC(=O)Nc3c(C)cc(C)cc3C)c2c1	.	.	.	-15.6%	.	.
CC1=CC(C)(C)N2C(=O)C3(SCC(=O)N3c3ccc(O)cc3)c3cc(C)cc1c32 (stereo not drawn)	-22.1%	-1.9%	46.5%	?	-6.6%	-4.7%
Cc1ccc(C)c(S(=O)(=O)C(C#N)c2nc3ccccc3nc2N2CCCC2)c1 (stereo not drawn)	12.6µM*	.	302.2%	-28.9%	-8.0%	?
Cc1cc(NC(=O)Cc2cccs2)no1	?	-6.1%	15.8µM*	?	-17.3%	-14.1%
CCC(=O)OCC(=O)c1c(N)n(Cc2ccccc2)c(=O)n(C)c1=O	6.5%	0.1%	13.3%	-12.1%	-1.1%	-0.6%
